# From the supplement of paper PMC8728848
# Many of the other results were omitted from the sample, so the strongest signals are more common in it than they were.
# Legend:
# Assay in all cases: glycan array binding signal (z-score within array); higher = stronger binding
# Conditions in all cases: glycan notation: IUPAC condensed, linker removed
# Fuc(a1-2)Gal = target: Fuc(a1-2)Gal
# In short: (§1)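 The Consortium for Functional Glycomics database supplied 3228 glycan arrays, of which those lacking an available protein sequence were dropped. The binding signal, a within-array Z-score, was averaged across arrays of the same protein sequence and across linkers. Negative scores can be read as non-binding.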
# Fuc(a1-2)Gal(b1-3)GalNAc = target: Fuc(a1-2)Gal(b1-3)GalNAc
# In short: as §1
# [1] = target: Fuc(a1-2)Gal(b1-3)GlcNAc(b1-2)Man(a1-3)[Fuc(a1-2)Gal(b1-3)GlcNAc(b1-2)Man(a1-6)]Man(b1-4)GlcNAc(b1-4)[Fuc(a1-6)]GlcNAc
# In short: as §1
# [2] = target: Fuc(a1-2)Gal(b1-4)GlcNAc(b1-3)Gal(b1-4)GlcNAc(b1-3)Gal(b1-4)GlcNAc
# In short: as §1
# [3] = target: Fuc(a1-2)Gal(b1-4)GlcNAc(b1-3)[Fuc(a1-3)[Gal(b1-4)]GlcNAc(b1-6)]Gal(b1-4)Glc
# In short: as §1
# [4] = target: Fuc(a1-2)Gal(b1-4)[Fuc(a1-3)]GlcNAc(b1-3)[Neu5Ac(a2-6)Gal(b1-4)GlcNAc(b1-6)]Gal(b1-4)Glc
# In short: as §1
# [5] = target: Fuc(a1-2)[GalNAc(a1-3)]Gal(b1-4)Glc
# In short: as §1
# [6] = target: Fuc(a1-3)[Gal(b1-4)]GlcNAc(b1-3)Gal(b1-4)[Fuc(a1-3)]GlcNAc
# In short: as §1
# [7] = target: Gal(a1-3)Gal(b1-3)GlcNAc(b1-2)Man
# In short: as §1
# Gal(b1-3)GlcNAc = target: Gal(b1-3)GlcNAc
# In short: as §1
# [8] = target: Gal(b1-3)GlcNAc(b1-3)Gal(b1-4)GlcNAc
# In short: as §1
# [9] = target: Gal(b1-3)GlcNAc(b1-3)Gal(b1-4)[Fuc(a1-3)]GlcNAc
# In short: as §1
# Gal(b1-4)GlcNAc(b1-2)Man = target: Gal(b1-4)GlcNAc(b1-2)Man
# In short: as §1
# [10] = target: Gal(b1-4)GlcNAc(b1-2)Man(a1-3)[Man(a1-6)]Man(b1-4)GlcNAc(b1-4)GlcNAc
# In short: as §1
# [11] = target: Gal(b1-4)GlcNAc(b1-2)Man(a1-6)Man(b1-4)GlcNAc(b1-4)GlcNAc
# In short: as §1
# [12] = target: Gal(b1-4)GlcNAc(b1-3)Gal(b1-3)GalNAc
# In short: as §1
# [13] = target: Gal(b1-4)GlcNAc(b1-3)Gal(b1-4)GlcNAc(b1-3)Gal(b1-4)GlcNAc(b1-2)Man(a1-3)[Gal(b1-4)GlcNAc(b1-3)Gal(b1-4)GlcNAc(b1-3)Gal(b1-4)GlcNAc(b1-2)Man(a1-6)]Man(b1-4)GlcNAc(b1-4)[Fuc(a1-6)]GlcNAc
# In short: as §1
# [14] = target: Gal3S(b1-4)[Fuc(a1-3)]GlcNAc
# In short: as §1
# Gal6S(b1-4)Glc = target: Gal6S(b1-4)Glc
# In short: as §1
# [15] = target: GlcA3S(b1-3)Gal(b1-4)GlcNAc(b1-3)Gal(b1-4)Glc
# In short: as §1
# [16] = target: GlcNAc(b1-2)Man(a1-3)[GlcNAc(b1-4)][GlcNAc(b1-2)Man(a1-6)]Man(b1-4)GlcNAc(b1-4)[Fuc(a1-6)]GlcNAc
# In short: as §1
# [17] = target: GlcNAc(b1-2)[GlcNAc(b1-4)]Man(a1-3)[GlcNAc(b1-4)][GlcNAc(b1-2)[GlcNAc(b1-6)]Man(a1-6)]Man(b1-4)GlcNAc(b1-4)[Fuc(a1-6)]GlcNAc
# In short: as §1
# [18] = target: GlcNAc(b1-2)[GlcNAc(b1-6)]Man(a1-6)[GlcNAc(b1-2)Man(a1-3)]Man(b1-4)GlcNAc(b1-4)GlcNAc
# In short: as §1
# GlcNAc(b1-3)Gal(b1-4)Glc = target: GlcNAc(b1-3)Gal(b1-4)Glc
# In short: as §1
# [19] = target: GlcNAc(b1-3)Gal(b1-4)GlcNAc(b1-3)Gal(b1-4)GlcNAc(b1-2)[GlcNAc(b1-3)Gal(b1-4)GlcNAc(b1-3)Gal(b1-4)GlcNAc(b1-6)]Man(a1-6)[GlcNAc(b1-3)Gal(b1-4)GlcNAc(b1-3)Gal(b1-4)GlcNAc(b1-2)Man(a1-3)]Man(b1-4)GlcNAc(b1-4)[Fuc(a1-6)]GlcNAc
# In short: as §1
# [20] = target: GlcNAc(b1-3)Gal(b1-4)GlcNAc(b1-6)[Gal(b1-3)]GalNAc
# In short: as §1
# [21] = target: GlcNAc(b1-3)Gal(b1-4)GlcNAc(b1-6)[GlcNAc(b1-3)]Gal(b1-4)GlcNAc
# In short: as §1
# GlcNAc(b1-3)Man = target: GlcNAc(b1-3)Man
# In short: as §1
# [22] = target: GlcNAc(b1-3)[GlcNAc(b1-6)]Gal(b1-4)GlcNAc
# In short: as §1
# Kdn(a2-3)Gal(b1-4)Glc = target: Kdn(a2-3)Gal(b1-4)Glc
# In short: as §1
# MurNAc(b1-4)GlcNAc = target: MurNAc(b1-4)GlcNAc
# In short: as §1
# [23] = target: Neu5Ac(a2-3)Gal(b1-3)GalNAc(b1-4)[Neu5Ac(a2-3)]Gal(b1-4)Glc
# In short: as §1
# [24] = target: Neu5Ac(a2-3)Gal(b1-3)GalNAc(b1-4)[Neu5Ac(a2-8)Neu5Ac(a2-3)]Gal(b1-4)Glc
# In short: as §1
# [25] = target: Neu5Ac(a2-3)Gal(b1-3)GlcNAc(b1-2)Man
# In short: as §1
# [26] = target: Neu5Ac(a2-3)Gal(b1-3)[Fuc(a1-4)]GlcNAc
# In short: as §1
# Neu5Ac(a2-3)Gal(b1-4)Glc = target: Neu5Ac(a2-3)Gal(b1-4)Glc
# In short: as §1
# [27] = target: Neu5Ac(a2-3)Gal(b1-4)GlcNAc(b1-2)Man(a1-3)[Neu5Ac(a2-3)Gal(b1-4)GlcNAc(b1-2)Man(a1-6)]Man(b1-4)GlcNAc(b1-4)[Fuc(a1-6)]GlcNAc
# In short: as §1
# [28] = target: Neu5Ac(a2-3)Gal(b1-4)GlcNAc(b1-2)[Neu5Ac(a2-3)Gal(b1-4)GlcNAc(b1-4)]Man(a1-3)[GlcNAc(b1-4)][Neu5Ac(a2-3)Gal(b1-4)GlcNAc(b1-2)[Neu5Ac(a2-3)Gal(b1-4)GlcNAc(b1-6)]Man(a1-6)]Man(b1-4)GlcNAc(b1-4)GlcNAc
# In short: as §1
# [29] = target: Neu5Ac(a2-3)Gal(b1-4)GlcNAc(b1-2)[Neu5Ac(a2-3)Gal(b1-4)GlcNAc(b1-6)]Man(a1-6)[Neu5Ac(a2-3)Gal(b1-4)GlcNAc(b1-2)Man(a1-3)][GlcNAc(b1-4)]Man(b1-4)GlcNAc(b1-4)GlcNAc
# In short: as §1
# [30] = target: Neu5Ac(a2-3)Gal(b1-4)GlcNAc(b1-3)Gal(b1-4)GlcNAc(b1-3)[Neu5Ac(a2-3)Gal(b1-4)GlcNAc(b1-3)Gal(b1-4)GlcNAc(b1-6)]GalNAc
# In short: as §1
# [31] = target: Neu5Ac(a2-3)Gal(b1-4)GlcNAc(b1-3)GalNAc
# In short: as §1
# [32] = target: Neu5Ac(a2-3)Gal(b1-4)GlcNAc(b1-3)[Neu5Ac(a2-3)Gal(b1-4)GlcNAc(b1-6)]GalNAc
# In short: as §1
# [33] = target: Neu5Ac(a2-3)Gal(b1-4)[Fuc(a1-3)]GlcNAc(b1-3)GalNAc
# In short: as §1
# [34] = target: Neu5Ac(a2-6)Gal(b1-4)GlcNAc(b1-2)Man(a1-3)[Man(a1-6)]Man(b1-4)GlcNAc(b1-4)GlcNAc
# In short: as §1
# [35] = target: Neu5Ac(a2-6)Gal(b1-4)GlcNAc(b1-2)Man(a1-3)[Neu5Ac(a2-6)Gal(b1-4)GlcNAc(b1-2)Man(a1-6)]Man(b1-4)GlcNAc(b1-4)[Fuc(a1-6)]GlcNAc
# In short: as §1
# [36] = target: Neu5Ac(a2-6)Gal(b1-4)GlcNAc(b1-3)Gal(b1-4)GlcNAc(b1-2)Man(a1-3)[Neu5Ac(a2-6)Gal(b1-4)GlcNAc(b1-3)Gal(b1-4)GlcNAc(b1-2)Man(a1-6)]GalNAc
# In short: as §1
# [37] = target: Neu5Ac(a2-6)Gal(b1-4)GlcNAc(b1-3)Gal(b1-4)GlcNAc(b1-3)GalNAc
# In short: as §1
# [38] = target: Neu5Ac(a2-6)GalNAc(b1-4)GlcNAc
# In short: as §1
# [39] = target: Neu5Ac(a2-6)GlcNAc(b1-4)GlcNAc(b1-4)GlcNAc
# In short: as §1
# [40] = target: Neu5Ac(a2-8)Neu5Ac(a2-3)Gal(b1-3)GalNAc(b1-4)[Neu5Ac(a2-3)]Gal(b1-4)Glc
# In short: as §1
# [41] = target: Neu5Ac(a2-8)Neu5Ac(a2-3)Gal(b1-4)GlcNAc
# In short: as §1
# [42] = target: Neu5Ac(a2-8)Neu5Ac(a2-3)[Gal(b1-3)GalNAc(b1-4)]Gal(b1-4)Glc
# In short: as §1
# [43] = target: Neu5Ac9Ac(a2-3)Gal(b1-3)GlcNAc
# In short: as §1
# Neu5Gc(a2-3)Gal(b1-4)Glc = target: Neu5Gc(a2-3)Gal(b1-4)Glc
# In short: as §1
binder,measurement,setting,value
LlpB (Pseudomonas fluorescens) (protein) MGSSHHHHHHSSGLVPRGSHMASSGFRIILFNSANNGTAILPPRNCLVAGQYLESPSKRYKLILEADGNLRLYDNGVPIWVADSSVPYTYVDNRPNTNLVTCFYMQGSAFLVDRVGSRTWATIGDWIDGAADRAYLQVQDDGNVVVVDGVPRWARFGFTPAALPNRGVFYPDHGTGPLPSFPVWSWTF,glycan array binding signal (z-score),Fuc(a1-2)Gal,-0.044
same,glycan array binding signal (z-score),Fuc(a1-2)Gal(b1-3)GalNAc,-0.631
same,glycan array binding signal (z-score),[1],-0.114
same,glycan array binding signal (z-score),[2],2.58
same,glycan array binding signal (z-score),[3],-0.33
same,glycan array binding signal (z-score),[4],0.032
same,glycan array binding signal (z-score),[5],-0.54
same,glycan array binding signal (z-score),[6],1.4
same,glycan array binding signal (z-score),[7],0.466
same,glycan array binding signal (z-score),Gal(b1-3)GlcNAc,0.344
same,glycan array binding signal (z-score),[8],0.129
same,glycan array binding signal (z-score),[9],0.523
same,glycan array binding signal (z-score),Gal(b1-4)GlcNAc(b1-2)Man,3.72
same,glycan array binding signal (z-score),[10],0.362
same,glycan array binding signal (z-score),[11],-0.158
same,glycan array binding signal (z-score),[12],-0.092
same,glycan array binding signal (z-score),[13],2.11
same,glycan array binding signal (z-score),[14],-1.03
same,glycan array binding signal (z-score),Gal6S(b1-4)Glc,-1.15
same,glycan array binding signal (z-score),[15],-1.73
same,glycan array binding signal (z-score),[16],1.22
same,glycan array binding signal (z-score),[17],-0.095
same,glycan array binding signal (z-score),[18],0.893
same,glycan array binding signal (z-score),GlcNAc(b1-3)Gal(b1-4)Glc,-0.719
same,glycan array binding signal (z-score),[19],0.375
same,glycan array binding signal (z-score),[20],1.38
same,glycan array binding signal (z-score),[21],-0.837
same,glycan array binding signal (z-score),GlcNAc(b1-3)Man,0.669
same,glycan array binding signal (z-score),[22],-0.461
same,glycan array binding signal (z-score),Kdn(a2-3)Gal(b1-4)Glc,3.03
same,glycan array binding signal (z-score),MurNAc(b1-4)GlcNAc,2.54
same,glycan array binding signal (z-score),[23],2.9
same,glycan array binding signal (z-score),[24],-1.93
same,glycan array binding signal (z-score),[25],2.63
same,glycan array binding signal (z-score),[26],2.3
same,glycan array binding signal (z-score),Neu5Ac(a2-3)Gal(b1-4)Glc,2.98
same,glycan array binding signal (z-score),[27],-0.332
same,glycan array binding signal (z-score),[28],1.21
same,glycan array binding signal (z-score),[29],-0.505
same,glycan array binding signal (z-score),[30],-0.12
same,glycan array binding signal (z-score),[31],-0.794
same,glycan array binding signal (z-score),[32],-0.411
same,glycan array binding signal (z-score),[33],0.993
same,glycan array binding signal (z-score),[34],2.88
same,glycan array binding signal (z-score),[35],3.58
same,glycan array binding signal (z-score),[36],2.6
same,glycan array binding signal (z-score),[37],-0.312
same,glycan array binding signal (z-score),[38],-0.182
same,glycan array binding signal (z-score),[39],2.47
same,glycan array binding signal (z-score),[40],2.81
same,glycan array binding signal (z-score),[41],-1.02
same,glycan array binding signal (z-score),[42],-1.03
same,glycan array binding signal (z-score),[43],-0.008
same,glycan array binding signal (z-score),Neu5Gc(a2-3)Gal(b1-4)Glc,0.956
